Only some compounds are listed: those with a hit (about 1.4% of all), similar ones and a draw of the others.
IDE inh = human IDE inhibitors in live cells, primary screen, fluorescence polarization, HEK cells, FAbetaB substrate | Insulin-degrading enzyme (Homo sapiens), P14735 | FAbetaB cleavage | inhibition, % at 5.59 µM | 320,000 compounds, 0.41% hits | AID 434962, 2010;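 active = percent inhibition above the average of all tested compounds plus 3 SD, set per screening campaign, cut at about 16% in these data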;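 note: IDE supplied by intact live HEK cells; FP after avidin binding of uncleaved biotin substrate so inhibition keeps polarization high; 0% = DMSO wells and 100% = 60 µM reference IDE inhibitor Ii1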
HNF4A DNA FP = change in binding of human HNF4A to DNA, primary screen, biochemical, fluorescence polarization, FITC-DNA. 360,000 compounds, 0.3% hits. AID 1224865, 2016. activity change, % at 10 µM. 1 h; in the data active = activity change above about 30%, passing the limit was not always enough
Target sequence (P41235 whole entry, looked up): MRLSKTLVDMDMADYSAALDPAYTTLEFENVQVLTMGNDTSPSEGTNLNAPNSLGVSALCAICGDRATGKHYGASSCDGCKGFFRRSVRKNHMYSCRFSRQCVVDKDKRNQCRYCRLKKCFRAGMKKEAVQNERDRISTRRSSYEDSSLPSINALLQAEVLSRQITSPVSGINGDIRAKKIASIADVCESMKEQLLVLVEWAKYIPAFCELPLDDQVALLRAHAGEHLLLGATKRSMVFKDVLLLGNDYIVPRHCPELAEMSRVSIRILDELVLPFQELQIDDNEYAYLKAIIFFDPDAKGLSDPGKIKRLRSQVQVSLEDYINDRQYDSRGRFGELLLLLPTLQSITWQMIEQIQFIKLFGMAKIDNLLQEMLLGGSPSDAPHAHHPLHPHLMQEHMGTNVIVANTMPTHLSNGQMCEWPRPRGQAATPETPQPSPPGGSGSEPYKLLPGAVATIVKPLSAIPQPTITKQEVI
IDE act = human IDE activators in live cells, primary screen, fluorescence polarization, HEK cells, FAbeta-B substrate. Insulin-degrading enzyme (Homo sapiens), P14735. FAbeta-B cleavage; 0% vehicle, 100% cell-free pure enzyme wells. activation, % at 5.96 µM. 340,000 compounds, 0.073% hits;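 active = activation above the mean of all tested compounds plus 3 SD, set per screening campaign, cut at about 17% in these data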
CRFR2-BP ag = agonists of CRF-BP/CRF-R2 complex, primary screen, cell-based, HEK293, calcium dye fluorescence, uHTS; calcium dye fluorescence (FLIPR); percent of saturating CRF peptide response; activation, % at 13.2 µM; 350,000 compounds, 0.46% hits;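 active = activation of at least 50%, plus an integration ratio under a set limit after plate pattern correction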;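 note: plate controls were neutral control wells without compound for no effect and CRF at EC100 for full effect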
TPT1 inhibitor = Candida albicans TPT1 enzyme inhibitors, primary screen, biochemical, fluorescence polarization | tRNA 2'-phosphotransferase TPT1 (Candida albicans SC5314) | recombinant caTPT1, FP RNA substrate dephosphorylation | inhibition, % at 5 µM | 300,000 compounds, 0.81% hits | AID 1962, 2009;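 active = inhibition above the mean of all tested compounds plus 3 SD, set per screening campaign, cut at about 24% in these data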;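 note: plate controls were DMSO alone for no effect and ferristatin control at 100 nM for full effect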
TPT1 inh confirm = Candida albicans TPT1 inhibitors, confirmation, biochemical, fluorescence polarization, triplicate; shares compounds with TPT1 inhibitor; recombinant caTPT1, RNase T1 coupled; inhibition, % at 5 µM; 2,400 compounds, 74% hits; AID 2149, 2009;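 active = inhibition above the primary screen limit, the mean inhibition of all tested compounds plus 3 SD, cut at about 25% in these data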
RNase T1 inh = RNase T1 inhibitors, counter-screen for TPT1 inhibitor project, biochemical, fluorescence polarization | shares compounds with TPT1 inhibitor | RNase T1 cleavage, 1536-well | inhibition, % at 5 µM | 2,400 compounds, 83% hits;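 active = inhibition above the solvent-only control well mean plus 3 SD, limit set per screening run, cut at about 23% in these data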;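 note: plate controls were DMSO wells with enzyme for no effect and wells without RNase T1 for full effect; inhibitors block cleavage so intact labeled substrate keeps polarization high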
Target sequence (P00651 whole entry, looked up): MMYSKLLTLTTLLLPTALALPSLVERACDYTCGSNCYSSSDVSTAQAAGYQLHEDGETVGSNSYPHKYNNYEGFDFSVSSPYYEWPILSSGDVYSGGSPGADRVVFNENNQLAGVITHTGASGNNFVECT
* marks the source's active call; other numbers are inactive results.

What do the screens show for `C1=NCCc2c1[nH]c1ccccc21`?
IDE inh: -2; HNF4A DNA FP: 2; IDE act: 1; CRFR2-BP ag: 2; TPT1 inhibitor: 1

What do the screens show for `CN(C)c1ccc(/C=C2/C(=O)NC(=O)N(Cc3ccco3)C2=O)cc1`?
IDE inh: 5; HNF4A DNA FP: -9; IDE act: -3; CRFR2-BP ag: 0; TPT1 inhibitor: 26*; TPT1 inh confirm: 18; RNase T1 inh: 26*

What do the screens show for `O=c1[nH]c(=O)n(Cc2ccccc2Cl)c(O)c1/C=C1/C=CC=N1`?
IDE inh: 2; HNF4A DNA FP: 5; IDE act: -1; CRFR2-BP ag: 6; TPT1 inhibitor: 29*; TPT1 inh confirm: 18; RNase T1 inh: 23*

How did C[C@@H]1CN([C@H](C)CO)C(=O)CCCn2nncc2CO[C@H]1CN(C)C(=O)Oc1cccc2ccccc12 do in these assays?
HNF4A DNA FP: 4; CRFR2-BP ag: 1

What do the screens show for `CCOC(=O)CC1c2ccccc2-n2nncc2CN1CC1CCCCC1` (stereo not drawn)?
HNF4A DNA FP: -9; CRFR2-BP ag: -3

What do the screens show for `NCCc1cc(O)c(O)cc1O`?
HNF4A DNA FP: -13; IDE act: 2; CRFR2-BP ag: 1

How did CCOP(=O)(OCC)C(NC(=O)c1ccccc1)C(Cl)(Cl)Cl (stereo not drawn) do in these assays?
IDE inh: 7; HNF4A DNA FP: -2; IDE act: 7; CRFR2-BP ag: 0; TPT1 inhibitor: 1

What do the screens show for `CCN1C(=O)/C(=C/c2ccc(N(CC)CC)cc2OC)C(=O)NC1=S`?
IDE inh: 3; HNF4A DNA FP: 4; IDE act: -12; CRFR2-BP ag: 30; TPT1 inhibitor: 44*; TPT1 inh confirm: 95*; RNase T1 inh: 101*

Results for CN1C(=O)N(C)C(=O)C2(Cc3cc(NC(=O)c4ccc(F)cc4)ccc3N3CCCC32)C1=O (stereo not drawn) ?
IDE inh: -4; HNF4A DNA FP: 13; IDE act: 7; CRFR2-BP ag: 3; TPT1 inhibitor: 30*; TPT1 inh confirm: 23; RNase T1 inh: 37*

How did Cc1cc(C=C(C#N)C#N)ccc1N1CCCC1 do in these assays?
IDE inh: 7; HNF4A DNA FP: 6; IDE act: -11; CRFR2-BP ag: 76*; TPT1 inhibitor: 126*; TPT1 inh confirm: 120*; RNase T1 inh: 139*

How did CCCCCN1C(=O)c2ccccc2[C@@]2(C(=O)OCC)Cc3cc(OC)ccc3[C@@H]12 do in these assays?
HNF4A DNA FP: 1

Results for CCc1nnc(NS(=O)(=O)c2ccc(N=Cc3c(O)n(-c4ccc(Cl)cc4)c(=O)[nH]c3=O)cc2)s1 ?
IDE inh: 2; HNF4A DNA FP: 4; IDE act: 50*; CRFR2-BP ag: 14; TPT1 inhibitor: 40*; TPT1 inh confirm: 8; RNase T1 inh: 14

What do the screens show for `CC(=O)OC1C(=O)OCC23CCC4(C)OC4C2OC2CC(OC(=O)C=CC=CC(=O)OCCC1C)C3(C)C21CO1` (stereo not drawn)?
HNF4A DNA FP: -1; IDE act: -7; CRFR2-BP ag: 2

How did CCn1c(O)c(C(=O)CC2NCCc3ccccc32)c(=O)n(CC)c1=S (stereo not drawn) do in these assays?
IDE inh: 4; HNF4A DNA FP: 36; IDE act: -10; CRFR2-BP ag: 6; TPT1 inhibitor: 62*; TPT1 inh confirm: 56*; RNase T1 inh: 68*

Results for Cc1ccc(/C=C2\C(=O)NC(=S)N(c3ccc(F)cc3)C2=O)o1 ?
HNF4A DNA FP: 25; IDE act: 3; CRFR2-BP ag: 4

Results for O=C(N/N=C/c1c(O)n(Cc2ccc(F)cc2)c(=O)[nH]c1=O)c1ccccc1O ?
IDE inh: 0; HNF4A DNA FP: 5; IDE act: 0; CRFR2-BP ag: -1; TPT1 inhibitor: 9

Results for COc1ccc(/C=C2/C(=O)N(Cc3ccco3)C(=O)N(C(C)C)C2=O)cc1 ?
IDE inh: 1; HNF4A DNA FP: 24; IDE act: -5; CRFR2-BP ag: 8; TPT1 inhibitor: 57*; TPT1 inh confirm: 13; RNase T1 inh: 18

Results for O=C(Cn1ncc2c3ccccc3n(Cc3cccc(Cl)c3)c2c1=O)N1CCC2(CC1)OCCO2 ?
IDE inh: 5; HNF4A DNA FP: 1; IDE act: -2; CRFR2-BP ag: 3; TPT1 inhibitor: 114*; TPT1 inh confirm: 64*; RNase T1 inh: 69*

What do the screens show for `O=P(NS(=O)(=O)c1ccccc1)(Oc1ccccc1)Oc1ccccc1`?
IDE inh: 5; HNF4A DNA FP: 4; IDE act: 5; CRFR2-BP ag: -1; TPT1 inhibitor: -1

How did Cc1cccc(N2C(=O)/C(=C/N3CCN(C(=O)c4ccco4)CC3)C(=O)NC2=S)c1 do in these assays?
IDE inh: -1; HNF4A DNA FP: 9; IDE act: 5; CRFR2-BP ag: 0; TPT1 inhibitor: 30*; TPT1 inh confirm: 13; RNase T1 inh: 15

Results for CCOC(=O)[C@]12Cc3ccccc3[C@H]1N(CCC(=O)OC)C(=O)c1ccccc12 ?
HNF4A DNA FP: -2

How did COC(=O)C1=Nc2ccccc2/C1=C\c1c(O)n(-c2ccc(Br)cc2)c(=O)[nH]c1=O do in these assays?
IDE inh: 6; HNF4A DNA FP: 3; IDE act: 1; CRFR2-BP ag: 4; TPT1 inhibitor: 27*; TPT1 inh confirm: 33*; RNase T1 inh: 44*

Results for CC(C)N1C(=O)/C(=C/C=C/c2ccco2)C(=O)N(Cc2ccco2)C1=O ?
IDE inh: 7; HNF4A DNA FP: 9; IDE act: -11; CRFR2-BP ag: 5; TPT1 inhibitor: 95*; TPT1 inh confirm: 54*; RNase T1 inh: 65*

What do the screens show for `O=C1c2ccccc2-n2nnc(-c3ccccc3)c2C2c3ccccc3CCN12` (stereo not drawn)?
HNF4A DNA FP: 1

Results for CC(=O)c1c(O)n(C)c(=S)n(-c2ccccc2)c1=O ?
IDE inh: 7; HNF4A DNA FP: 26; IDE act: 5; CRFR2-BP ag: 1; TPT1 inhibitor: 45*; TPT1 inh confirm: 30*; RNase T1 inh: 40*

How did COC(=O)C1=C(c2ccc(Cl)c(C(F)(F)F)c2)C[C@@H]2CC[C@H]1N2C(=O)NCCOc1ccccc1Cl do in these assays?
IDE inh: 3; HNF4A DNA FP: -1; IDE act: 6; CRFR2-BP ag: 4

Results for Cc1ccc(N2C(=O)/C(=C/c3ccc(CN(CCC#N)S(C)(=O)=O)o3)C(=O)NC2=S)cc1 ?
IDE inh: 4; HNF4A DNA FP: -7; IDE act: 0; CRFR2-BP ag: 2; TPT1 inhibitor: 36*; TPT1 inh confirm: 26*; RNase T1 inh: 37*

Source: PubChem
